# Screening results from PubChem BioAssay.
# Sampled rows, rich in hits. Any-hit rate of the full collection: about 2.2%.
# Abeta rescue = qHTS for compounds that reverse cellular toxicity of Amyloid beta (A-beta) peptide in yeast: Primary Screen. yeast expressing A-beta42, growth rescue, OD600, 48 h; response scale: 0% DMSO, 100% iron-clioquinol control. Potency, µM (titrated, usually from 46.1 µM), hits mostly activators. hit rate 0.063% among 410,000. AID 1347071, 2019; further: nearly all actives have a fitted effect of over 55% in size
#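 Yeast growth medium received pinned compounds, then yeast cells expressing toxic A-beta were added; plates incubated at 30 C for 48 hr. Growth read as absorbance at 600 nm, normalized to DMSO and equimolar FeCl3 plus clioquinol controls.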
# Mito fusion act = qHTS Assay for Small Molecule Inhibitors of Mitochondrial Division or Activators of Mitochondrial Fusion | S. cerevisiae fusion-defective mutant growth rescue, CellTiterGlo 48 h | Potency, µM (series often up to 46.1 µM), without a hit: top-dose growth rescue (activation), actives largely listed as activators | hit rate 0.23% among 320,000 | AID 485298, 2010; further: % of control where 0% means no effect; nearly all actives have a fitted effect of over 45% in size
#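 Growth-rescue viability read-out: after 48 h at the non-permissive 37C in glycerol/ethanol YPEG, yeast mitochondrial fusion mutants are measured by CellTiterGlo luminescence; compounds (23 nl pinned per well) restoring growth score as division inhibitors or fusion activators.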
# TDP-43 yeast inh = qHTS of TDP-43 Inhibitors. TDP-43 expressing yeast growth rescue, BacTiter-Glo, 24 h. Potency, µM (highest dose often 46.1 µM), inactives show top-dose growth rescue (activation), usual class: activators. hit rate 1.8% among 410,000. AID 652104, 2013; further: % of control where 0% means no effect; nearly all actives have a fitted effect of over 50% in size
#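 In this qHTS, compounds that restore growth of yeast expressing TDP-43 appear as activators. Cells (OD600=0.02, galactose medium, raffinose-pregrown) are incubated with compound 24 hr at 30 deg C and growth is quantified by BacTiter-Glo.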
# aSyn rescue = qHTS of alpha-syn Inhibitors. hit rate 0.14% among 370,000. Potency, µM (top dose mostly 46.1 µM), for inactives: top-dose growth rescue (activation), usual class: activators. AID 652106, 2013. Yeast expressing alpha-synuclein, growth rescue, BacTiter-Glo, 24 h; further: % of control where 0% means no effect; nearly all actives have a fitted effect of over 65% in size
#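 Readout is rescue of growth in alpha-synuclein-expressing yeast, so inhibitors of toxicity appear as activators. Growth after 24 hr at 30 deg C in galactose medium is quantified by luminescence.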
# FUS suppressor = qHTS for Suppressors of FUS Proteinopathy: Primary screen using FUS-linked yeast assay. S. cerevisiae FUS-expressing, growth rescue, OD600, 24 h. Potency, µM (titrated, usually from 76.6 µM), usual class: activators. hit rate 0.24% among 390,000;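 further: plate controls were DMSO vehicle for no effect and reference control for full effect; nearly all actives have a fitted effect of over 55% in size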
#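 Cultures pregrown in 2.5% raffinose medium are shifted to minimal medium containing 2% galactose to express toxic FUS. Compounds are tested at several concentrations. After 24hr at 30C, growth is quantified at 600 nm absorbance.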
# Active calls of the source: *; i = inactive; ? = inconclusive; / = not tested or not shown; ! = a repeat was not active; [ ] = remark or other dose. The call rests on the fitted dose curve; in most records, active means well fitted curve in the direction sought with a large enough effect; inconclusive means small, poorly fitted or top-dose-only effect, or another doubt; inactive means no such curve, though single readings can be large; an effect the other way counts as inactive or inconclusive. Potency means the concentration at half of the fitted maximal effect.
SMILES,Abeta rescue,Mito fusion act,TDP-43 yeast inh,aSyn rescue,FUS suppressor
Cc1ccc(-c2nonc2NC(=O)c2ccco2)cc1,/,-1.9%,25.1µM*,-11.6%,i
O=C(CNCc1ccccc1[N+](=O)[O-])N1CCC2(CC1)OCCO2,/,/,/,/,i
O=C(NCCc1ccc(F)cc1)NC12CC3CC(CC(C3)C1)C2,i,15.4%,4.4%,-12.6%,i
Cc1ccc(CNC(=O)CSc2c3c(nc4cc(Cl)ccc24)CCCC3)o1,i,-0.8%,15.8µM*,-12.7%,?
CCOC(=O)/C=C/C(=O)Nc1ccc(Oc2ccccc2)cc1,i,3.2%,17.8µM*,-16.6%,i
Cc1ccc(N2C(=O)C3C4C=CC(CNC(=S)Nc5ccc(Cl)cc5)(O4)C3C2=O)cc1 (stereo not drawn),i,4.6%,14.1µM*,-35.0%,/
CCc1nc2ccc(C(=O)N3CCN(c4ccccc4F)CC3)cc2nc1CC,i,-0.7%,20µM*!,0.8%,?
CC(=O)c1ccc(NC(=O)c2nc(-c3ccccc3)n(-c3ccccc3)n2)cc1,i,/,17.8µM*,/,i
CCOC(=O)c1cnc(SC2CCc3ccccc3C2=O)nc1N (stereo not drawn),i,20.3%,20µM*,5.4%,?
C=CCn1cnc2c(nnn2-c2cc(C)cc(C)c2)c1=O,i,-1.0%,11.2µM*,2.1%,i
COc1ccc(Nc2nc(-c3ccccc3)c3ccccc3n2)cc1,i,25.1µM*,23.0%,0.4%,/
CC(C)(C)C(=O)NC(=S)Nc1ccc(Cl)c(C(=O)O)c1,i,9.1%,-12.3%[1.82 µM],12.6%,i
Cn1nccc1C(=O)N1CCN(c2cccc(Cl)c2)CC1,i,-0.9%,22.4%,4.6%,i
O=C1c2ccccc2C(=O)N1CCSc1n[nH]c(=S)s1,i,5.8%,20µM*,10.5%,/
COc1cc2c(C(=O)N3CCN(c4cccc(C(F)(F)F)c4)CC3)cn(CC(C)C)c(=O)c2cc1OC,i,/,?,/,22.4µM*
c1ccc(-c2c[nH]c3cccc(C4CCCCC4)c23)cc1,/,/,/,/,i
CC(=O)Nc1ccc(C(=O)Nc2nc(-c3ccccn3)cs2)cc1,i,0.9%,10.1%,-12.0%,?
Cc1ccc2onc(CC(=O)N3CCN(c4cccc(Cl)c4)CC3)c2c1,i,/,20µM*,/,?
O=C(Nc1nc(-c2ccccn2)cs1)c1cc(Cl)ccc1[N+](=O)[O-],12.6µM*,-6.1%,?,?,i
COc1ccc(Cn2ccc3nc(C)c(C(=O)N4CCN(c5ccccc5OC)CC4)cc3c2=O)cc1,i,/,0.0%,/,i
CC(C(=O)Nc1ccccc1C(F)(F)F)n1nc(-c2ccccc2)c2c(c1=O)CCCC2 (stereo not drawn),i,/,35.5µM*,/,i
O=C(O)c1cccnc1SCc1cccc(Cl)c1,i,-6.0%,35.5µM*!,8.8%,i
COc1cc2nc(N3CCCN(C)CC3)nc(OC3CCN(C)CC3)c2cc1OC,/,/,/,-0.7%,/
Cc1c(Cl)cccc1-n1nc(C)c2c(C)cc(=O)n(CC(=O)N3CCCc4ccccc43)c21,i,/,?,/,i
CCCCNC(=O)C1(C(=O)C2CC2)CC(c2ccccc2C(F)(F)F)=NO1 (stereo not drawn),/,/,/,/,i
SMILES,Abeta rescue,Mito fusion act,TDP-43 yeast inh,aSyn rescue,FUS suppressor
COc1ccc(CN(C)CC#Cc2ccccc2)c(OC)c1,/,/,/,/,i
Cc1cccc2c1[nH]c1nc(N/N=C\c3ccco3)nnc12,/,-2.7%,/,/,/
Cc1nn(-c2ccccc2)c2c1N(CCCC(=O)NCc1ccccc1)C(=O)CS2,i,/,?,/,i
CCCCCCCNC(=O)C1(CC2CC(c3ccc(Cl)cc3)=NO2)CCN(C(=O)CCCCCBr)CC1 (stereo not drawn),i,-1.8%,-3.2%,-5.5%,31.6µM*
COc1ccccc1N1CCN(C(=O)c2sc3nc(-c4ccc(F)cc4)cn3c2C)CC1,i,?,11.2µM*,17.3%,?
Cc1cccc(NC(=S)NCc2ccco2)n1,12.6µM*,4.2%,?,0.9%,i
CN1CCN(c2ccc(-c3csc(N4CCC(C(N)=O)CC4)n3)cc2)CC1,/,/,/,/,i
Cc1cccc(N2C(=O)C(O)=C(C(=O)c3cccs3)C2c2ccc(C(C)C)cc2)n1 (stereo not drawn),i,10.4%,28.2µM*,-26.6%,i
